FBW7 activator = human FBW7 E3 ligase activation, primary screen | AlphaScreen FBW7–phospho-cyclin E peptide binding, activator screen | normalized activity (activation), % at 26.1 µM | 650,000 compounds, 0.13% hits; in the data active means normalized activity above about 1.9%;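 further: purified mutant Fbw7 with reduced substrate affinity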
GPR151 ag = activates the human receptor GPR151 | Q8TDV0 | PathHunter beta-arrestin GPR151 cells, luminescence | activation, % at 11.2 µM | 650,000 compounds, 1% hits | AID 1508602; in the data active means activation above about 4.9%;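 further: 0% = median of compound wells and 100% = cells with positive control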
MITF inh = blocks human microphthalmia-associated transcription factor. AlphaScreen MITF homodimerization, bead proximity signal. AID 1259374. O75030. 650,000 compounds, 0.91% hits. inhibition, % at 2.6 µM; in the data active means inhibition above about 50%;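 further: 0% = vehicle wells with protein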
Target sequence (O75030 whole entry, looked up): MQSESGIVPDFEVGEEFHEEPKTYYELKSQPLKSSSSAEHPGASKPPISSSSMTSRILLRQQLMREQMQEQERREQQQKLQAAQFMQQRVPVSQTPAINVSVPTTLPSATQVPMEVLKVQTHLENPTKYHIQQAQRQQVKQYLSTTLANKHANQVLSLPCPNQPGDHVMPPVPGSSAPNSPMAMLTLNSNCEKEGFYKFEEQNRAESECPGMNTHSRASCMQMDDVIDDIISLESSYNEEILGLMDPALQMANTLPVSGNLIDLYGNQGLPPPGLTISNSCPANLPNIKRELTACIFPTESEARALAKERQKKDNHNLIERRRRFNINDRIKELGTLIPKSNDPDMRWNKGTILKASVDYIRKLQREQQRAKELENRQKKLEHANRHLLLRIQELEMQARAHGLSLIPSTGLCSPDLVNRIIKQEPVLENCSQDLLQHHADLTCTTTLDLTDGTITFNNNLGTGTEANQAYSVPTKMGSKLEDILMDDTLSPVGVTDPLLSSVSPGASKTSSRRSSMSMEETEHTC
TEAD-YAP inh = TEAD-YAP interaction inhibition; HEK-TIYL cells, TEAD-Gal4/YAP UAS-luciferase luminescence; inhibition, % at 9.12 µM; 640,000 compounds, 1.4% hits; AID 1259422; in the data active means inhibition above about 32%;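 further: 0% = median of test compound wells and 100% = reference inhibitor wells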
* = called active by the depositor. Shown are actives, neighbours in structure and some others; about 3.5% of the full set was active somewhere.

Screening Fc1cnc(Nc2ccc(CN3CCCCC3)cc2)nc1-c1cc(N2CCOCC2)cc(C(F)(F)F)c1 returned FBW7 activator 0, GPR151 ag 2, MITF inh 15 and TEAD-YAP inh 42*.
CCOC(=O)c1csc(NC(=O)c2ccc(S(=O)(=O)N3CCc4ccccc43)cc2)n1 was read as FBW7 activator 0, GPR151 ag 0, MITF inh 20 and TEAD-YAP inh 35*.
NC(=O)c1ccc(-c2nc(Nc3ccc(N4CCOCC4)cc3)c3ncn(Cc4ccc(C(F)(F)F)cc4)c3n2)cc1 was read as FBW7 activator 0, GPR151 ag 0, MITF inh -6 and TEAD-YAP inh 6.
For Cc1cnc(Nc2cnccn2)nc1NCCc1ccc(O)cc1 the results were FBW7 activator 0, GPR151 ag -1, MITF inh 15 and TEAD-YAP inh 36*.
Cc1sc2nc(-c3cccnc3)nc(NCc3cccnc3)c2c1C was read as FBW7 activator 0, GPR151 ag -2, MITF inh 73* and TEAD-YAP inh 68*.
`C/C=C/C(=O)Oc1ccccc1/C=C1/N=C(c2ccc(Cl)cc2)OC1=O` gave FBW7 activator 0, GPR151 ag -1, MITF inh 19 and TEAD-YAP inh 36*.
For CN(CCc1nc2ccc(F)cc2[nH]1)C(=O)c1cc(COc2cccc3cnccc23)on1 the results were FBW7 activator 0, GPR151 ag 0, MITF inh 2 and TEAD-YAP inh 55*.
For Cn1c(Nc2nccc(Nc3ccc(N4CCOCC4)cc3)n2)nc2ccccc21 the results were FBW7 activator 0, GPR151 ag 4, MITF inh 22 and TEAD-YAP inh 54*.
For CC(=O)c1ccc(-c2cc(F)cc3c2OC(CNC(=O)/C=C/c2cccnc2)C3)s1 (stereo unspecified) the results were FBW7 activator 0, GPR151 ag -1, MITF inh 0 and TEAD-YAP inh 33*.
Screening Cc1ccc(-n2nnnc2Sc2ccc([N+](=O)[O-])cc2C#N)cc1 returned FBW7 activator 0, GPR151 ag -1, MITF inh 5 and TEAD-YAP inh 45*.
COc1ccc(CCNC(=O)NCC2CC(=O)N(c3ccc(Cl)cc3)C2)cc1 (stereo unspecified) was read as FBW7 activator 0, GPR151 ag 0, MITF inh -10 and TEAD-YAP inh 13.
For N=c1sc2c(n1CC(=O)c1ccc(I)cc1)CCCC2 the results were FBW7 activator 0, GPR151 ag 1, MITF inh 0 and TEAD-YAP inh -42.
`N/N=C\c1ccc(S(=O)(=O)c2ccc(Cl)cc2)cc1` gave FBW7 activator 0, GPR151 ag 1, MITF inh 4 and TEAD-YAP inh 8.
For O=C(COC(=O)c1ccc2ccccc2n1)c1ccccc1 the results were FBW7 activator 0, GPR151 ag 0, MITF inh -1 and TEAD-YAP inh 1.
`COC(=O)c1ccc2nc(-c3cccc(N)c3)cn2c1` gave FBW7 activator 0, GPR151 ag -9, MITF inh 0 and TEAD-YAP inh 78*.
`COc1ccc(/C=C2/SC(=O)N(CCCC(=O)Nc3cccc(O)c3)C2=O)cc1` gave FBW7 activator 0, GPR151 ag 0, MITF inh -3 and TEAD-YAP inh 66*.
Cc1ccc(Nc2nc(N)c3ccccc3n2)cc1Cl was read as FBW7 activator 0, GPR151 ag -5, MITF inh -6 and TEAD-YAP inh 35*.
CCS(=O)(=O)N1CCC(Nc2nc3c(c(=O)[nH]2)CCCC3)CC1 was read as FBW7 activator 0, GPR151 ag 1, MITF inh -4 and TEAD-YAP inh 9.
COc1cc(CN2CCC(C(=O)N3CCCC(C)C3)CC2)ccc1O (stereo unspecified) was read as FBW7 activator 0, GPR151 ag 2, MITF inh 24 and TEAD-YAP inh 5.
`Oc1ccc(Br)cc1CN1CCN(CC2CC3C=CC2C3)CC1` (stereo unspecified) gave FBW7 activator 0, GPR151 ag 0, MITF inh 39 and TEAD-YAP inh 3.
Cc1ccc(NC(=O)CN(C)C(=O)CCl)cc1 was read as FBW7 activator 0, GPR151 ag -1, MITF inh 4 and TEAD-YAP inh 63*.
Screening O=C1CC(C23CC4CC(CC(C4)C2)C3)=NN1c1ccccc1 returned FBW7 activator 0, GPR151 ag 2, MITF inh 15 and TEAD-YAP inh 33*.
Cc1[nH]n(-c2cccc(Cl)c2)c(=O)c1C=Nc1cccc(N=Cc2c(C)[nH]n(-c3cccc(Cl)c3)c2=O)c1 was read as FBW7 activator 0, GPR151 ag 0, MITF inh 3 and TEAD-YAP inh -4.
Screening CCOCCOC(=O)c1ccc(NC(=O)c2ccc(C(C)(C)C)cc2)cc1 returned FBW7 activator 0, GPR151 ag 0, MITF inh 3 and TEAD-YAP inh 69*.
Screening O=[N+]([O-])c1ccc2[nH]cc(S(=O)(=O)Nc3ccc(F)cc3)c2c1 returned FBW7 activator 0, GPR151 ag 1, MITF inh 0 and TEAD-YAP inh -10.
Screening NCCNCCP(=O)(c1ccccc1)c1ccccc1 returned FBW7 activator 0, GPR151 ag 0, MITF inh -6 and TEAD-YAP inh 3.
`O=C(NC1CCCCCCC1)c1cc(F)c(F)cc1Cl` gave FBW7 activator 0, GPR151 ag -1, MITF inh 0 and TEAD-YAP inh -52.
`c1ccc(-n2cnc3c(NCCN4CCOCC4)nc(Nc4ccccn4)nc32)cc1` gave FBW7 activator 0, GPR151 ag 0, MITF inh -6 and TEAD-YAP inh 35*.
Screening Cc1sc(NC(=O)c2cc([N+](=O)[O-])ccc2Cl)nc1-c1ccccc1 returned FBW7 activator 0, GPR151 ag -1, MITF inh 11 and TEAD-YAP inh 24.
`C/C(=N\Nc1ncc(Cl)cc1Cl)c1ccccn1` gave FBW7 activator 0, GPR151 ag -1, MITF inh 19 and TEAD-YAP inh 82*.
For CC1C(=O)NN=C1C(=O)N/N=C\c1cccnc1 (stereo unspecified) the results were FBW7 activator 0, GPR151 ag -1, MITF inh -10 and TEAD-YAP inh 35*.
For Oc1ccc(C2CC3CCC2C3)cc1O (stereo unspecified) the results were FBW7 activator 0, GPR151 ag 0, MITF inh -19 and TEAD-YAP inh -8.
For O=[N+]([O-])c1ccc(N2N=C(c3ccccc3)CC2c2ccccc2O)cc1 (stereo unspecified) the results were FBW7 activator 3.5*, GPR151 ag 0, MITF inh 1 and TEAD-YAP inh -10.
Screening CCOc1ccc(-c2cc(=O)c3ccc(NC(=O)c4ccncc4)cc3o2)cc1 returned FBW7 activator 0, GPR151 ag 1, MITF inh 0 and TEAD-YAP inh -9.
Screening Cc1cccn2c(=O)c(/C=C3/SC(=S)N(CC(=O)O)C3=O)c(NCC(C)C)nc12 returned FBW7 activator 0, GPR151 ag -1, MITF inh -4 and TEAD-YAP inh 9.
`O=C(O)COc1ccc(NC(=O)COc2ccc(Cl)cc2)cc1` gave FBW7 activator 0, GPR151 ag 2, MITF inh 3 and TEAD-YAP inh 9.
COc1ccccc1OCCOc1ccc(C=O)cc1 was read as FBW7 activator 0, GPR151 ag -1, MITF inh 6 and TEAD-YAP inh -2.
